Data taken from ChEMBL document CHEMBL1157539, “Thousands of chemical starting points for antimalarial lead identification” (Nature, 2010).

The compounds below were run on Plasmodium falciparum (assay: GSK_TCMDC: Inhibition of Plasmodium falciparum 3D7 in whole red blood cells, using parasite LDH activity as an index of growth. Test compounds present at 2uM).
Assay type: functional

Inhibition, 92%:
COCCSc1nc2scc(C)c2c(=O)n1Cc1cccc(OC)c1
O=C1COc2ccc(CNC3CCC(O)(CCc4ccnc5cc6c(cc45)OCCO6)CC3)nc2N1 (stereo not given)

Inhibition, 97%:
Cn1nc(-c2ccc(CN[C@@H]3CCc4ccc(O)cc43)cc2)c2cnc(NC3CCCC3)nc21
COc1cc(CNC[C@@H](O)[C@H](Cc2ccccc2)NC(=O)c2cc(OC(C)C)cc(N3CCCS3(=O)=O)c2)cc(OC)c1.Cl
COc1ccc2nccc([C@@H](O)CN3CCC(NCc4cc5ccccc5nc4O)CC3)c2c1.Cl
NC(=O)CCC(NC(=O)CNC(=O)Nc1cccc(C(F)(F)F)c1)C(=O)O (stereo not given)

Inhibition, 91%:
O=C(/C=C/c1ccc(Cl)c(Cl)c1)NCCCCCN1CCN(C(=O)Nc2cccc(F)c2)CC1
O=C(NCC1CCC(C(=O)NCCN2CCCCC2)CC1)c1ccc(O)c(-c2ccc(Cl)c(Cl)c2)c1 (stereo not given)
Cc1nnc2c(NC(=O)NC3CCCC3)cc3ccc(-c4cccc(CN5CCN(C)CC5)c4)cc3n12
CC=CC1CCNC(C(O)c2ccnc3ccc(OC)cc23)C1 (stereo not given)

Inhibition, 89%:
Cc1nnsc1C(=O)Nc1cccc(-c2ccc(-c3nc4cc(F)ccc4[nH]3)s2)c1
COCn1ncc2cc(-c3cccc(NC(=O)c4csc(NC(C)=O)n4)c3)ccc21

Inhibition, 88%:
Br.C=CCNC(CCCCC)c1ccc(OCCOc2ccc(C(CCCCC)NCC=C)cc2)cc1 (stereo not given)

Inhibition, 81%:
CO/C(=C\C=C\c1cc2cc(Cl)c(Cl)cc2[nH]1)C(=O)NCC(C)(C)CN(C)C
CCOc1ccc(C(=O)N2CCOC(CCN3CCC4(CCc5ccccc54)CC3)(c3ccc(Cl)c(Cl)c3)C2)cc1 (stereo not given)

Inhibition, 82%:
O=C(Cc1ccc(Cl)cc1)NC1CCN(c2ccnc3cc(Cl)ccc23)C1.O=C(O)C(F)(F)F (stereo not given)

Inhibition, 94%:
O=C(Nc1ccc(OC2CCN(Cc3ccc(F)cc3)C2)cc1)c1cccs1.O=C(O)C(F)(F)F (stereo not given)
O=C(CN(c1cccc(C(F)(F)F)c1)S(=O)(=O)c1ccc(Cl)cc1)NCCC(c1ccccc1)c1ccccc1

Inhibition, 100%:
COc1ccc(-c2cccc(NC(=O)c3cccc(Cl)c3)c2)cc1CN1CCCN(C)CC1.O=C(O)C(F)(F)F
O=S(=O)(c1ccc(Cl)cc1Cl)N1CCCCC(c2ccc(C(F)(F)F)cc2)=N1
CN1CCC(NCc2cccc(-c3ccc(S(=O)(=O)NCc4ccccc4)cc3)c2)CC1.O=C(O)C(F)(F)F
CC(=O)Nc1ncc(C(=O)Nc2cccc(-c3ccc(-c4nc5ccccc5[nH]4)cc3)c2)s1
Cc1nnsc1C(=O)Nc1cccc(-c2ccc(-c3nc4cccc(C)c4[nH]3)s2)c1
CCN(C1CCCCC1)S(=O)(=O)c1ccc(OC)c(N2CCN(C(=O)C(Cl)(Cl)Cl)CC2)c1
CCc1c(CCNCCCCCCNCCc2ccc(OC)c(OC)c2CC)ccc(OC)c1OC.Cl
O=C(O)C(F)(F)F.c1cc(-c2ccc(CN3CCN(c4ccncc4)CC3)cc2)cc(-c2nc3ccccc3[nH]2)c1
Cl.Nc1c2c(nc3ccc(NC(=O)CCCc4ccccc4)cc13)CCCC2
CN1CCC(NCc2cccc(-c3cnc(NCc4ccccc4)nc3)c2)CC1.O=C(O)C(F)(F)F
O=[N+]([O-])c1ccc(N2CCCN(C(=S)Nc3ccc(F)cc3Br)CC2)nc1
O=C(/C=C/c1ccc(Cl)c(Cl)c1)NCCCCCN1CCC(NC(=O)Nc2ccc(OC(F)F)cc2)CC1
CN1CCN(Cc2ccc(-c3ccc4c(Nc5ccc(Cl)cc5F)ccnc4c3)o2)CC1

Inhibition, 99%:
CCCCCCSc1nnc(COc2cccc3ccccc23)n1-c1ccc(OC)cc1
Cl.O=S(=O)(Nc1cc2c(cc1O)CCNCC2)c1ccc(-c2ccc(Cl)cc2)cc1
CC(C)CNCc1cccc(-c2cccc(CN(CCN(C)C)C(=O)NCCc3ccccc3)c2)c1.O=C(O)C(F)(F)F
Cc1ccccc1C1CCN(C2CCC(NC(=O)/C=C/c3cc(F)cc(F)c3)CC2)CC1 (stereo not given)
Cc1cc(-c2nc3ccc(N4CCN(C)CC4)cc3[nH]2)nn1Cc1cc(Cl)ccc1OCC(C)C.Cl

Inhibition, 90%:
CN(C)CCOc1ccc2c(=O)cc(CCc3cccc(F)c3F)n(CC(=O)N(C)Cc3ccc(-c4ccc(C(F)(F)F)cc4)cc3)c2c1.O=C(O)C(O)C(O)C(=O)O

Inhibition, 93%:
COc1cc(Cc2c(C)nc3nc(N)nc(N)c3c2C)c(Br)c(OC)c1OC.Cl
O=C(Nc1ccc2nc3n(c(=O)c2c1)CCCCC3)C(=O)N1CCN(c2ccc(F)cc2)CC1
Cc1cc2nc(-c3ccc(C(=O)NC4CCN(Cc5ccccc5)CC4)cc3)[nH]c2cc1C
